Results from PubChem BioAssay (Tox21).
Unmarked numbers belong to inactive results. Results filed as inconclusive are left out. Entries that show only a call come without a potency. Active and inactive are the calls of the source. The call rests on the fitted dose curve.

Tests used:
[1] = target: Acetylcholinesterase (Homo sapiens) (UniProt P22303); test: Acetylcholinesterase (AChE) small molecule antagonists: colormetric cell-based qHTS assay (AID 1347395); further: nearly all actives have a fitted effect of over 30% in size; further: potency means the concentration at half of the fitted maximal effect
Summary of the method: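 SH-SY5Y cells attached overnight, exposed to compound 30 min at 37 C, then given DTNB/acetylthiocholine; after 90 min at 37 C, colorimetric thiocholine read gives cellular AChE activity.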

[2] = target: Acetylcholinesterase (Homo sapiens) (UniProt P22303); test: Acetylcholinesterase (AChE) small molecule antagonists: fluorescence cell-based qHTS assay (AID 1347398); settings: Potency: AChE activity; outcome: AChE activity; further: nearly all actives have a fitted effect of over 50% in size; further: potency means the concentration at half of the fitted maximal effect
Summary of the method: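 Endogenous acetylcholinesterase of SH-SY5Y neuroblastoma cells is measured in situ. After overnight attachment and 30 min compound exposure, cells receive acetylthiocholine and Thiolite Green; fluorescence is read after 40 min at room temperature.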

[3] = target: Acetylcholinesterase (Homo sapiens) (UniProt P22303); test: Acetylcholinesterase (AChE) small molecule antagonists: enzyme-based qHTS assay with human liver microsomes (AID 1347399); settings: Potency: qHTS inhibition; outcome: qHTS inhibition; further: nearly all actives have a fitted effect of over 60% in size
Summary of the method: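 Recombinant human AChE (50 mU/mL in the enzyme mix) and human liver microsomes (0.25 mg/mL final) were preincubated with compound and NADPH (0.25 mg/mL final) for 30 min at 37 C. Acetylthiocholine/DTNB was then added; thiocholine was read colorimetrically after 10 min at room temperature.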

Sequence of Acetylcholinesterase (Homo sapiens) (P22303 whole entry, looked up): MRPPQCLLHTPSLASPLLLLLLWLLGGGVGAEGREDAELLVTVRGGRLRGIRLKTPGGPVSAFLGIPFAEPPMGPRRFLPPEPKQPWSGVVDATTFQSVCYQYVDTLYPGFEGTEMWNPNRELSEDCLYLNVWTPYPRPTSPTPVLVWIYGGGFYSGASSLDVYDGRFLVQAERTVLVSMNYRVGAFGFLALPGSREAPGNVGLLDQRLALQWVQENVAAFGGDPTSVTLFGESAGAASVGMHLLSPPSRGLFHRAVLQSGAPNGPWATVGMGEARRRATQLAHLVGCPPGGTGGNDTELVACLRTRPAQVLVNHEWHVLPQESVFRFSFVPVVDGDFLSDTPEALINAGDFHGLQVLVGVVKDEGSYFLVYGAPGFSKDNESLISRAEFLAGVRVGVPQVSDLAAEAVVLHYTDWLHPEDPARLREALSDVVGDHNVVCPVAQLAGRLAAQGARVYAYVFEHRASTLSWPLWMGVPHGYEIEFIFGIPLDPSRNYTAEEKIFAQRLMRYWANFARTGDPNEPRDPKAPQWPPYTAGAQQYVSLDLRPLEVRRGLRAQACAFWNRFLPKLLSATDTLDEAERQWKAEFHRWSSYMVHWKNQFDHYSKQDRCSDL

SMILES | Potency [1] | Potency [2] | Potency [3] | activity, negative = inhibition [1] | activity change, negative = inhibition [2] | activity change, negative = inhibition [3]
CCN(CC)c1cccc(O)c1 | 36.3 µM (active) | 32.4 µM (active) | inactive |  |  | 
NS(=O)(=O)Cc1noc2ccccc12 | inactive | inactive | inactive |  |  | 
O=S(=O)(O)c1cc(O)c2ccc(Nc3ccccc3)cc2c1 | inactive | inactive | inactive |  |  | 
C=CC(=O)OCCn1c(=O)n(CCOC(=O)C=C)c(=O)n(CCOC(=O)C=C)c1=O | inactive | inactive | inactive |  |  | 
CCCCCC/C=C\CCCCCCCC(=O)O | inactive | inactive | inactive |  |  | 
O=S(=O)(c1ccc(OCc2ccccc2)cc1)c1ccccc1O | inactive | inactive | inactive |  |  | 
CCOC(=O)C(=O)c1csc(NC=O)n1 | inactive | inactive | inactive |  |  | 
CN(C)CCOc1ccc(/C(=C(/CCCl)c2ccccc2)c2ccccc2)cc1 | inactive | inactive | inactive |  |  | 
Cc1cccn2c(=O)c(-c3nnn[nH]3)cnc12 |  |  |  | -0.311% [at 23.6 µM] | -17.5% [at 23.8 µM] | -5.01% [at 23.6 µM]
CCCCCCCCCOC(=O)c1ccc(O)cc1 | inactive | inactive | inactive |  |  | 
Cn1c(=O)cc(Oc2ccc(F)cc2F)c2cnc(NCC(C)(C)O)nc21 | 28.3 µM (active) | 28.3 µM (active) | inactive |  |  | 
COc1ccc(N=Nc2cc(C)c(N=Nc3ccc(S(=O)(=O)O)cc3)cc2OC)cc1 | inactive | inactive | inactive |  |  | 
CC1CCCCN1CCCOC(=O)c1ccc(OC2CCCCC2)cc1 (configuration not stated) | 17.4 µM (active) | 12.3 µM (active) | inactive |  |  | 
CCOC(=O)[C@H](CCc1ccccc1)N[C@@H](C)C(=O)N1Cc2cc(OC)c(OC)cc2C[C@H]1C(=O)O | inactive | inactive | inactive |  |  | 
